Only some compounds are listed: those with a hit (about 11% of all), similar ones and a draw of the others.
HCV inh = inhibitors of hepatitis C virus infection; Potency, µM (series often up to 41.8 µM), for the others: at the highest dose activity change, negative = inhibition, most hits filed as inhibitors; 340,000 tested, 3.4% active; AID 651820; Huh7.5.1 HCVcc-Cre infection, luciferase reporter, 44 h; note: % is set by controls: 0 for no effect and ±100 for the full control effect
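Seed cells (1,000/well) for 4 h; treat with compound and infect with HCVcc-Cre, moi about 0.5. Incubate 44 h, then detect luciferase activity.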
Pf growth 48h = P. falciparum growth inhibition at 48 hours (one generation); P. falciparum luciferase growth in erythrocytes, 48 h; Potency, µM (series often up to 28.7 µM), for inactives: at the top dose activity change, negative = inhibition, hits mostly inhibitors; 310,000 tested, 5.9% active; note: % is set by controls: 0 for no effect and ±100 for the full control effect
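Luciferase-expressing P. falciparum in infected erythrocytes (2% hematocrit, 0.1% parasitemia final) in RPMI 1640/0.5% Albumax were exposed to compound for 48 hours at 37 C, 5% CO2; growth read as luminescence.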
VACV mCherry inh = inhibitors of vaccinia virus infection (mCherry reporter signal). Vaccinia virus mCherry reporter infection, fluorescence. Potency, µM (highest dose often 36.5 µM), inactives show top-dose activity change, negative = inhibition, hits mostly inhibitors. 310,000 tested, 0.63% active; calls by dose curve; tested in A549 cells; note: % is set by controls: 0 for no effect and ±100 for the full control effect; nearly all actives have a fitted effect of over 35% in size
NS1 function inh = influenza NS1 inhibition; Potency, µM (series often up to 46.1 µM), inactives show top-dose activity, positive = more growth; 270,000 tested, 0.4% active; calls by dose curve; note: actives are rising curves; nearly all actives have a fitted effect of over 50% in size
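In this qHTS, NS1 from influenza A is expressed in budding yeast, where it slows growth. Cells are switched from glucose to 2% galactose medium (pH 6.0, -URA), treated with compound, and growth recovery is read at OD600.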
VACV Venus inh = vaccinia inhibition (Venus reporter). Vaccinia virus Venus reporter expression, fluorescence. AID 720580. 330,000 tested, 0.46% active. Potency, µM (titrated, usually from 36.5 µM), inactives show top-dose activity change, negative = inhibition, most hits filed as inhibitors; calls by dose curve; tested in A549 cells; note: % is set by controls: 0 for no effect and ±100 for the full control effect; nearly all actives have a fitted effect of over 30% in size
Pf growth 96h = inhibits malaria parasite growth, 96 h; P. falciparum luciferase reporter growth, 96 h; Potency, µM (highest dose often 28.7 µM), without a hit: at the highest dose activity change, negative = inhibition, most hits filed as inhibitors; 320,000 tested, 6.9% active; note: % is set by controls: 0 for no effect and ±100 for the full control effect
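Luminescence readout: decreased luciferase signal marks inhibited growth of reporter-expressing P. falciparum in infected red cells (2% hematocrit, 0.05% parasitemia final), exposed to compound two generations (96 h, 37 C, 5% CO2).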
* marks the source's active call; other numbers are inactive results; i = inactive; ? = inconclusive; nt = no result given. Unless noted, calls come from the whole dose curve; as a rule, active = well fitted inhibition curve with a large enough effect; inconclusive = small, poorly fitted or top-dose-only effect, or another doubt; inactive = no such curve, though single readings can be large or run the other way. Potency is the fitted concentration of half-maximal effect.

SMILES	HCV inh	Pf growth 48h	VACV mCherry inh	NS1 function inh	VACV Venus inh	Pf growth 96h
CC1CCCCC1NC(=O)Cc1ccc(S(=O)(=O)N2CCOCC2)s1 (stereo not drawn)	?	?	-12.8%	nt	-5.5%	11.7µM*
CCCCNc1ccc(C(CC(N)=O)NC(=O)Cc2cccc3ccccc23)cc1[N+](=O)[O-] (stereo not drawn)	3.0%	-1.0%	-29.9%	14.9%	-14.5%	-5.4%
O=C(NC(=S)Nc1ccc(CN2CCOCC2)cc1)c1ccc2c(c1)OCCO2	35.5µM*	-18.8%	?	4.4%	?	-19.0%
Cc1ccccc1NC(=S)N1CCN(Cc2ccccc2)CC1	-3.1%	4.6%	?	-1.1%	-23.6%	1.17µM*
N#Cc1ccccc1OCC(=O)Nc1ccc2c(c1)OCCCO2	-23.5%	41.7%	10.1%	-1.5%	-5.2%	0.0%
CCOC(=O)C1(CC2CC2)CCN(Cc2cn(C)c3ccccc23)CC1	10µM*	?	-18.1%	-6.9%	-22.2%	-2.9%
CC(C)N(C(=O)CSc1nc2ccccc2n1Cc1ccccc1F)C(C)C	?	10.4µM*	nt	-1.7%	nt	-22.3%
CCOC(=O)c1sc(=S)n(-c2cc(OC)ccc2OC)c1N	-13.8%	-7.6%	nt	-85.3%	-5.9%	9.28µM*
CCc1c(C)sc(NC(=O)c2cc(-c3cc(OC)ccc3OC)on2)c1C#N	?	-5.0%	nt	-5.4%	nt	?
CCOC(=O)C(NC(=O)CCl)(Nc1sc(C)c(CC)c1C#N)C(F)(F)F (stereo not drawn)	?	?	10µM*	-12.9%	?	?
O=C(Nc1cccc(C(=O)N2CCCc3ccccc32)c1)c1ccccc1	-53.9%	?	-12.0%	-30.5%	?	4.65µM*
COCCn1c(C)cc(C(=O)COC(=O)Cc2n[nH]c(=O)c3ccccc23)c1C	13.8%	?	?	nt	-15.6%	-8.6%
Cn1c(SCC(=O)NCc2ccc3c(c2)OCO3)nnc1-c1c[nH]c2ccccc12	-2.5%	-5.7%	nt	0.3%	nt	-1.4%
CSc1sc(-c2n[nH]c(=S)n2C)c2c1C=CCC2	?	?	-19.1%	2.7%	-9.0%	5.86µM*
C/C=C(\C)C(=O)NCCN1C2=NC[C@@H](Cc3ccccc3)N2C[C@@H]1Cc1ccc(OC)cc1	-4.1%	nt	-24.5%	nt	-13.5%	nt
COc1ccc(CCN(Cc2ccccn2)C(=S)Nc2ccccc2Cl)cc1OC	-28.3%	?	-10.9%	nt	-7.5%	13.1µM*
COc1ccccc1S(=O)(=O)N(C)C[C@H]1OCc2cnnn2CCCC(=O)N([C@H](C)CO)C[C@H]1C	nt	nt	i	nt	-9.5%	nt
O=C(Cn1cc2c(n1)CCCCC2)Nc1c(F)c(F)cc(F)c1F	5.3%	nt	1.9%	-7.8%	-3.0%	14.7µM*
CCc1nccn1S(=O)(=O)c1ccc2ccc(C)cc2c1	14.9%	3.4%	nt	-0.9%	?	-14.6%
Cc1ccc(NC2=NCC(=O)N2C2CCCC2)cc1	16.4%	15.1%	i	2.6%	-21.2%	5.86µM*
CCN(CC)CCCNc1nc(-c2ccccc2)nc2ccccc12	10µM*	?	i	1.7%	?	?
O=C(c1ccc(S(=O)(=O)NCc2ccco2)cc1)N1CCCC(C(F)(F)F)C1 (stereo not drawn)	6.2%	9.3%	i	nt	-13.4%	-12.2%
Fc1ccc(Cn2nnnc2C(c2ccc(F)cc2)N2CC=C(c3ccc(F)cc3)CC2)cc1 (stereo not drawn)	15.3%	-24.9%	-11.1%	-5.1%	5.9%	13.1µM*
O=C(Nc1ccc(F)cc1)Nc1ccccc1N1CCCCC1	11.2µM*	?	nt	-2.1%	nt	?
CC12CC(NC(=O)N1c1ccc(C(=O)N3CCN(c4ccccn4)CC3)cc1)c1ccccc1O2 (stereo not drawn)	nt	-15.5%	nt	-9.0%	nt	-14.3%
SMILES	HCV inh	Pf growth 48h	VACV mCherry inh	NS1 function inh	VACV Venus inh	Pf growth 96h
CCC(O)(C(=O)Nc1ccccc1C(F)(F)F)c1ccccc1OC (stereo not drawn)	0.7%	?	i	nt	-23.0%	-32.7%
COc1ccc(NC(=O)NC2CCN(C(C)C)CC2)c(OC)c1	3.2%	nt	nt	9.4%	nt	3.9%
CN(C)S(=O)(=O)c1ccc(NC(=O)CNc2cc(S(=O)(=O)N3CCCC3)ccc2OCC(F)(F)F)cc1	?	?	i	15.8%	-18.0%	13.1µM*
CCn1c(=O)cc(OCC(=O)Nc2ccccc2Cl)c2ccccc21	nt	nt	-11.4%	nt	-10.0%	nt
COc1ccc(S(=O)(=O)N(C)C)cc1NCC(=O)Nc1cccc(C#N)c1	-26.5%	?	-10.7%	nt	10.8%	11.7µM*
Nc1ncnc2nc[nH]c12	-20.9%	6.7%	-2.5%	-5.3%	2.1%	11.8%
O=C(O)CN1CCNCCN(CC(=O)O)CCNCC1	?	nt	-17.2%	nt	-11.0%	nt
CCOC(=O)c1cc(OC(=O)c2ccc(Cl)cc2)n(-c2ccccc2)n1	nt	nt	1.4%	nt	3.0%	nt
S=C(Nc1ccccc1Cl)N(Cc1ccccc1)Cc1ccccn1	10.4%	?	-21.0%	nt	-6.1%	1.04µM*
N#Cc1cccc(NC(=O)CNc2cccc(S(=O)(=O)N3CCCCC3)c2)c1	?	14.7µM*	-14.0%	nt	-7.2%	?
O=C(Nc1ccccc1)c1ccc(OC(=O)c2cc3ccccc3o2)cc1	17.7%	nt	-14.3%	2.5%	-8.6%	28.5%
O=c1ccc(S(=O)(=O)N2CCCC2)cn1Cc1ccc(F)cc1	?	17.4%	nt	nt	nt	-2.2%
C#CCOCCOCCOCCNc1nc(N2CCOCC2)nc(N2CCN(C(=O)[C@H](CC(N)=O)n3cc([C@@H](N)C(C)C)nn3)CC2)n1	25.1%	nt	-16.1%	nt	-5.8%	nt
COc1cc(OC)nc(Oc2cccc(C(F)(F)F)c2)n1	9.8%	28.0%	-5.3%	6.8%	-4.2%	33.6%
CCC(=O)OCc1c(C(F)(F)F)nn(C)c1Sc1ccc(Cl)cc1	0.7%	50.0%	nt	-4.1%	nt	53.5%
CCCCC(=O)Nc1nc(C)c(-c2csc(Nc3cc(OC)ccc3OC)n2)s1	10µM*	1.04µM*	1.12µM*	10.5%	?	?
COC(=O)c1cnc(NC(=O)C2(C)CCCN(C(C)=O)C2)s1 (stereo not drawn)	nt	nt	24.2%	nt	2.5%	nt
CCN1CCN(CCCNc2ncnc3nc[nH]c23)CC1	18.7%	-1.5%	6.9%	2.0%	-7.1%	-38.2%
O=C(Nc1ccc(F)cc1)Nc1ccc(N2CCCC2)c(S(=O)(=O)Nc2ccccc2Cl)c1	6.31µM*	9.28µM*	11.2µM*	22.9%	11.2µM*	4.65µM*
O=C1CCCN2N=C(SCC(=O)Nc3cccc(C(F)(F)F)c3)SC2=N1	6.31µM*	?	-18.8%	-6.9%	-1.1%	-35.9%
CCCOc1ccc(C(=O)C(CN2CCCC2)c2ccccc2)cc1 (stereo not drawn)	?	10.4µM*	?	-54.3%	10µM*	?
CN1CCN(C(c2ccc(F)cc2)c2nnnn2Cc2cccs2)CC1 (stereo not drawn)	-6.9%	0.3%	i	-7.9%	-16.4%	-3.1%

Screening data deposited in PubChem BioAssay by National Center for Advancing Translational Sciences (NCATS).
